53 molecules from article PMC4336329 (PLoS ONE, 2015) can be followed below.

SMILES strings stand for the structures. Screen size: about 310,000 compounds; about 14,000 (4.5%) showed an effect of 50% or more. The effect is printed as a negative number. What follows is part of a selection rich in strong results, with near analogues and random picks from the rest.
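Note: peak tail current of the secondary pulse compared with the same well before compound.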

Chain of human ether-à-go-go-related gene (hERG) potassium channel (Q12809 whole entry, looked up): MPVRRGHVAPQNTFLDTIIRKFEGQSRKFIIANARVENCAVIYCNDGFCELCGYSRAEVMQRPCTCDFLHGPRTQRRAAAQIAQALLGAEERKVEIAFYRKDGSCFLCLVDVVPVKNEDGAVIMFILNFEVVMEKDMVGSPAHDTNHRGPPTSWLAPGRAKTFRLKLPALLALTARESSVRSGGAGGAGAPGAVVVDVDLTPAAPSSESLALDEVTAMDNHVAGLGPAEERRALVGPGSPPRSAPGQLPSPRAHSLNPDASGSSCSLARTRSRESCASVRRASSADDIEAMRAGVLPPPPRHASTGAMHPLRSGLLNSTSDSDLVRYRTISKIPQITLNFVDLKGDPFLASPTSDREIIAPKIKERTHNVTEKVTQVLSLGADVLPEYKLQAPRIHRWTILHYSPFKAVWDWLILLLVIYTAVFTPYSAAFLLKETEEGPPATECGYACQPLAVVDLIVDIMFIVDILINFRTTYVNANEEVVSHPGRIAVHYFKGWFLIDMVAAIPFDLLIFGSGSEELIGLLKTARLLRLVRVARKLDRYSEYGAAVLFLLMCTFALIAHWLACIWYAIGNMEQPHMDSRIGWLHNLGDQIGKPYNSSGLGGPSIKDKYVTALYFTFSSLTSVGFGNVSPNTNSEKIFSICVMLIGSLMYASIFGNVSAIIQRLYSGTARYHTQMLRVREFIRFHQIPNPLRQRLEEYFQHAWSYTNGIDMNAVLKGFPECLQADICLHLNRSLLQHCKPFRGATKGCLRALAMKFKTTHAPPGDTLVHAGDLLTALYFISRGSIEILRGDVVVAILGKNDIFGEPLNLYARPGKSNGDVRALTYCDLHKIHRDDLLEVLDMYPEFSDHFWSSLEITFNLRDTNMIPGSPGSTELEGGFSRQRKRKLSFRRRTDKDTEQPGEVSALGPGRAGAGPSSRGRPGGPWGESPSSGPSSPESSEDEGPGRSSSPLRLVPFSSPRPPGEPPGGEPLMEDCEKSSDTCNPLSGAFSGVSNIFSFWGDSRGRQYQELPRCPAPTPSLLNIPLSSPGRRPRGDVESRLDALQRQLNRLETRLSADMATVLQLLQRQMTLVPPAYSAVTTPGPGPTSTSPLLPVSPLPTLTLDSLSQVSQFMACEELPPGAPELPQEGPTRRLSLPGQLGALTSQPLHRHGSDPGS

This test concerns the target human ether-à-go-go-related gene (hERG) potassium channel (human, UniProt Q12809). Put plainly: primary screen, population patch clamp on CHO cells stably expressing hERG; higher = less effect of the substance.
Turning to `Cc1ccc(CNC(=O)COC(=O)Cn2nc(C)c([N+](=O)[O-])c2C)cc1`, the “hERG current change (%, negative = inhibition) at 10uM” value was -16.3%.

Take `Cc1cc(C)c(OCC(O)CN2CCN(c3ccccn3)CC2)c(C)c1.Cl` (centres unmarked): the “hERG current change (%, negative = inhibition) at 10uM” value is given as -58.3%. Regarding `Cc1cc(C(=O)C(=O)O)c(C)n1-c1ccc(Cl)cc1`, the “hERG current change (%, negative = inhibition) at 10uM” value is recorded as -43.4%. Then `CN(C)/C=C/C(=O)c1ncc(C(F)(F)F)cc1Cl`, with 8.95%. Then `COc1ccccc1N1CCN(C(=O)c2ccc(-c3nc4ccccc4s3)o2)CC1`, with -3.16%; and `COc1ccc(OC)c(C2C(C(C)=O)=C(O)C(=O)N2CCN2CCOCC2)c1` (centres unmarked), with -6.92%. As for `N#Cc1c(SCC(=O)N2CCCCC2)nsc1SCC(=O)N1CCCCC1`, the figure is 16.5%; as for `CCCc1cc(N2CCCC(C(=O)Nc3cc(Cl)ccc3OC)C2)n2ncnc2n1` (centres unmarked), -70.8%.

With `Cc1ccc(N=C2NC(=O)C(CO)(CO)S2)cc1`, the “hERG current change (%, negative = inhibition) at 10uM” value was determined as 16.1%. As to `CC1CCc2sc(C(=O)NN)cc2C1` (centres unmarked), the “hERG current change (%, negative = inhibition) at 10uM” value is on record as 21.1%. As to `CCC(=O)N1CCc2cc(Br)cc(S(=O)(=O)N3CCCCC3CC)c21` (centres unmarked), the “hERG current change (%, negative = inhibition) at 10uM” value was 0.791%. As for `COCCNC(=O)c1cc2ncc(Br)cn2n1`, the figure is 5.41%; as for `COc1ccc(NC(=O)c2cccs2)c([N+](=O)[O-])c1`, -3.28%; as for `C/C(=C1\SC(N2CCOCC2)=NC1=O)c1ccc(C)cc1`, -10.8%. Then `Cc1ccc(Cl)cc1NC(=S)N(CCCN1CCOCC1)Cc1ccco1`, with -28.5%; and `CCN1C(Nc2ccccc2)=NC[C@@H]1Cc1ccccc1`, with -26%.

Regarding `Cc1ccc2c(cnn2C(=O)CCCC(=O)NC(C)c2ccccc2)c1` (centres unmarked), the “hERG current change (%, negative = inhibition) at 10uM” value was found to be -5.97%.

As for `O=S(=O)(c1ccccc1F)N1CCC(c2nc3ccccc3[nH]2)CC1`, the “hERG current change (%, negative = inhibition) at 10uM” value turned out to be -13.3%. Then `CCN1CC(CN(C)Cc2nc(-c3ccc(C(F)(F)F)cc3)no2)CC1=O` (centres unmarked), with -28.9%; and `CCOCCc1nnc(NC(=O)c2cccc(F)c2)s1`, with 0.0842%. Then `O=C(Nc1ccc(N2CCN(C(=O)c3ccc(Cl)cc3)CC2)cc1)c1cc2ccccc2o1`, with -0.396%; and `CCCCCCCN1C(Nc2ccccc2)=NC[C@@H]1CC(C)C`, with -73.7%; and `CCCCc1cn([C@@H](CCCCN)C(=O)N2CCNCC2)nn1.Cl`, with 18.8%. As for `COc1cccc(-c2nc(CS(=O)(=O)CC(=O)Nc3cc(F)ccc3F)c(C)o2)c1`, the figure is 8.16%. `COc1ccc(-c2nn(-c3ccccc3)cc2/C=N/NC(=O)c2ccc(Br)o2)cc1`: the “hERG current change (%, negative = inhibition) at 10uM” value is given as -0.138%. Regarding `Cc1ccc(OCc2cc(C(=O)NCC3COCCO3)no2)cc1C` (centres unmarked), the “hERG current change (%, negative = inhibition) at 10uM” value was -10%.

Take `CCCCN(C)CCNC(=O)c1ccc(Cn2c(=S)[nH]c3ccc(Br)cc3c2=O)cc1`: the “hERG current change (%, negative = inhibition) at 10uM” value is -41%. Then `N/C(=N\OC(=O)CCC1CCCCC1)c1ccc([N+](=O)[O-])cc1`, with -8.1%; and `CC1(C)Cc2c(sc3c2c(=N)n(Cc2ccco2)c(=O)n3Cc2ccccc2)CO1`, with -12.5%. Then `CC(C)Cc1nnc(NC(=O)c2cc([N+](=O)[O-])ccc2N2CCOCC2)s1`, with -51.4%; and `O=c1c2ccccc2ncn1-c1ccc(Br)cc1[N+](=O)[O-]`, with -61.4%; and `C/C(=N\Nc1nc(-c2ccccn2)nc2ccccc12)c1ccc(F)cc1`, with 11%. As for `CCOc1ccc(C(C)NC(=O)c2ccccc2OCc2c(C)noc2C)cc1OCC` (centres unmarked), the figure is -23.8%.

Turning to `CCN(c1cccc(C)c1)S(=O)(=O)c1ccc(-c2cc(C)no2)s1`, the “hERG current change (%, negative = inhibition) at 10uM” value is 5.94%. In the case of `COc1ccc(Nc2ncnc3c2cnn3Cc2ccccc2)cc1`, the “hERG current change (%, negative = inhibition) at 10uM” value is -18.1%. `CCOc1ccccc1CN1CCN(Cc2csc(C(C)=O)c2)CC1CCO` (centres unmarked): the “hERG current change (%, negative = inhibition) at 10uM” value is listed as -44.5%. As for `CN1Cc2ccccc2CC1CNCc1c(C(=O)N2CCCC2)nc2ccccn12` (centres unmarked), the figure is -73.5%; as for `O=C(NCCCN1CCCC1=O)c1cc(S(=O)(=O)N2CCOCC2)ccc1Cl`, 13.9%; as for `CN(C)c1ccc(C=Nc2cnn(C)c2C(N)=O)cc1`, 0.759%. As for `Cc1c(NC(=O)CN2C(=O)c3cccc4cccc2c34)c(=O)n(-c2ccccc2)n1C`, the figure is 4.55%; as for `Cc1cccc(CSc2ccc3nnc(-c4cccnc4)n3n2)c1`, -66.5%. On to `Nc1ccc(C(=O)OCC(=O)NC2CCS(=O)(=O)C2)cc1[N+](=O)[O-]` (centres unmarked), for which the “hERG current change (%, negative = inhibition) at 10uM” value is -3.78%. Take `COCCN1CCN(Cc2nc(Cc3ccc(OC)c(OC)c3)no2)CC1`: the “hERG current change (%, negative = inhibition) at 10uM” value was determined as 3.84%. Then `CC(C)(C)n1cnc2cc(NC(=O)c3ccccc3)ccc21`, with -9.28%; and `COc1cccc(CC(=O)N2CCC(n3nccc3NC(=O)C3CCOC3)CC2)c1` (centres unmarked), with 21.7%; and `O=C(OCC(=O)N1CCC(c2ccccc2)=N1)c1ccc([N+](=O)[O-])s1`, with -34.7%. As for `COc1ccc(CNC(=O)c2cc(=O)c3cc(C)c(C)cc3o2)cc1`, the figure is 19.3%; as for `Cc1cccc(N2CCN(CCCNC(=O)C3CCCN(c4ncnc5c4nc4n5CCCCC4)C3)CC2C)c1` (centres unmarked), -67.8%. As for `COc1ccc(NC(=O)C/C(C)=N/NC(=O)c2cccs2)c([N+](=O)[O-])c1`, the figure is -54.4%. On to `C=CCC(=O)N(CC)CC1CCCN(CCc2cccc(F)c2)C1` (centres unmarked), for which the “hERG current change (%, negative = inhibition) at 10uM” value is reported as -54.2%. As for `CCOC(=O)C1CCCN(C(=O)c2ccc3nc(-c4cccc(OC)c4)oc3c2)C1` (centres unmarked), the figure is -28.6%; as for `Cc1cc(=O)n(C2CCS(=O)(=O)C2)[nH]1` (centres unmarked), 14.7%; as for `Cc1ncoc1C(=O)NC1CC(C)(C)Cc2c1cnn2-c1ccc(F)cc1` (centres unmarked), -20.7%.
